# Among all 1,400 compounds or so, about 1,100 (79%) were called active.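 How the source made its calls: active means fitted half-maximal concentration of a falling signal no higher than twice the top valid dose in every test run; inconclusive means runs disagree, or flat partial inhibition, or poor fit; inactive means every run inactive: flat, wrong direction, or potency beyond limit.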 The set was probably picked from earlier hits. The list is a sample of the results. Entries with a potency or affinity are not part of this list.
# Assay: HIV-1 AD8 envelope cell-cell fusion blockers – cherry-pick, dose response (AID 652062)
# Conditions: HeLa-AD8 Env / CEM-CCR5 cell fusion, luciferase; at 35 µM (top of the series) unless noted
row,SMILES,"activity change, negative = inhibition"
1,CCN(CC)S(=O)(=O)c1ccc(NC2c3ccccc3C(=O)N2Cc2ccc3c(c2)OCO3)cc1 (centres undefined),-25.4%
2,CCOc1ccc(NC2c3ccccc3C(=O)N2Cc2ccco2)cc1 (centres undefined),51.2%
3,O=C(Nc1cccc(F)c1)c1cc(S(=O)(=O)N2CCC(C(=O)O)CC2)ccc1F,43.8%
4,O=C(Nc1ccc(Cl)cc1)C1CCCN(C2=NS(=O)(=O)c3ccccc32)C1 (centres undefined),-27% [at 16 µM]
5,Cc1noc(C)c1NC(=O)N(C)C[C@H]1OCCCC[C@H](C)Oc2ccc(NC(=O)c3ccccc3)cc2C(=O)N([C@H](C)CO)C[C@@H]1C,107%
6,C[C@H](CO)N1C[C@H](C)[C@@H](CN(C)C(=O)Nc2cccc3ccccc23)OCCCC[C@H](C)Oc2ccc(N(C)C)cc2C1=O,-37.4%
7,O=C(N/N=C/c1ccc(-n2ccnc2)cc1)c1cccs1,91.2%
8,Clc1ccc2c(c1)C1=C(C(c3ccncc3)O2)C(c2ccc(Br)cc2)n2ncnc2N1 (centres undefined),285% [at 16 µM]
9,NC(Cc1ccc(F)cc1)c1csc(Nc2ccc(C(F)(F)F)cn2)n1 (centres undefined),-26.6% [at 16 µM]
10,Cc1cccc(/C=N\Nc2cn[nH]c(=O)c2Cl)c1,183%
11,COc1ccc(CCN2C(=O)c3[nH]nc(-c4ccccc4O)c3C2c2cccc(O)c2)cc1OC (centres undefined),4.61%
12,COc1ccc(OC)c(CN2C(=O)c3ccccc3C2c2nnnn2-c2c(C)cccc2C)c1 (centres undefined),-4.67%
13,CN(C(=O)c1cccc(NC(=O)Cc2cccc(NC(=O)C3CCCN(C(=O)C4CCC4)C3)c2)c1)C1CCC1 (centres undefined),49.5%
14,COc1ccc(-c2nnc(Nc3nc4c(OC)cccc4s3)o2)cc1,-27.2%
15,O=C(Cc1ccncc1)N[C@H]1CC[C@@H](CCn2cc(-c3ccccc3F)nn2)O[C@@H]1CO,-16.3%
16,O=C(CCN1CCCCC1)N[C@H]1CC[C@H](CCn2cc(-c3ccccc3)nn2)O[C@@H]1CO,-27.5%
17,O=C(CCN1CCCCC1)N[C@@H]1CC[C@@H](CCn2cc(-c3ccccc3)nn2)O[C@@H]1CO,-17.1%
18,O=C(Nc1cccc(F)c1)N[C@@H]1CC[C@H](CCNS(=O)(=O)c2cccc(Cl)c2)O[C@H]1CO,101%
19,COc1ccccc1S(=O)(=O)n1cc(Cc2ccccc2)c(N)n1,-17%
20,O=C(C[C@@H]1CC[C@@H](NC(=O)c2ccncc2)[C@H](CO)O1)NCCc1ccncc1,38.7%
21,COc1ccc(Nc2cc(C)nc(NCc3ccccc3)n2)cc1,-69.2%
22,C[C@@H]1CN([C@@H](C)CO)C(=O)c2cccc(NC(=O)c3cnccn3)c2O[C@H]1CN(C)Cc1ccc(Cl)c(Cl)c1,142% [at 16 µM]
23,C[C@@H]1CN([C@@H](C)CO)C(=O)c2cccc(NC(=O)c3ccc(-c4nccs4)cc3)c2O[C@H]1CN(C)CC1CC1,28.5%
24,C[C@@H]1CN([C@H](C)CO)C(=O)c2cccc(NC(=O)c3ccncc3)c2O[C@@H]1CN(C)Cc1ccc(C(=O)O)cc1,3.82%

# — PubChem BioAssay AID652062 (Broad Institute, 2013)
